# PAFAH2 FP inh – inhibitors of human PAFAH2; recombinant PAFAH2, FP-rhodamine activity probe, fluorescence polarization; actives 0.99% (n = 340,000); inhibition, % at 3.39 µM; Q99487;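 active means inhibition above the mean over all tested compounds plus 3 SD, cut at about 30% in these data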;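 further: inhibitors block probe labeling of enzyme so polarization drops; 0% = enzyme with DMSO and 100% = wells lacking PAFAH2 protein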
# PP5 primary – blocks human protein phosphatase 5 activity. actives 0.18% (n = 320,000). P53041. inhibition, % at 6.7 µM. AID 1987. purified PP5c, OMFP substrate fluorescence;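 active means inhibition above the campaign's mean inhibition across all tested compounds plus 3 SD, cut at about 9.5% in these data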;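 further: 0% = DMSO only and 100% = 100 µM cantharidin control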
# pPAFAH FP inh – pPAFAH (human) enzyme inhibition. Q13093. recombinant pPAFAH, FP-rhodamine probe fluorescence polarization. inhibition, % at 3.39 µM. actives 1.5% (n = 330,000). AID 463082;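 active means inhibition above the mean inhibition across the screen plus 3 SD, cut at about 25% in these data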;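 further: inhibitors block binding of the rhodamine activity-based probe so polarization drops; 0% = enzyme with DMSO and 100% = wells lacking pPAFAH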
# Target sequence (Q13093 whole entry, looked up): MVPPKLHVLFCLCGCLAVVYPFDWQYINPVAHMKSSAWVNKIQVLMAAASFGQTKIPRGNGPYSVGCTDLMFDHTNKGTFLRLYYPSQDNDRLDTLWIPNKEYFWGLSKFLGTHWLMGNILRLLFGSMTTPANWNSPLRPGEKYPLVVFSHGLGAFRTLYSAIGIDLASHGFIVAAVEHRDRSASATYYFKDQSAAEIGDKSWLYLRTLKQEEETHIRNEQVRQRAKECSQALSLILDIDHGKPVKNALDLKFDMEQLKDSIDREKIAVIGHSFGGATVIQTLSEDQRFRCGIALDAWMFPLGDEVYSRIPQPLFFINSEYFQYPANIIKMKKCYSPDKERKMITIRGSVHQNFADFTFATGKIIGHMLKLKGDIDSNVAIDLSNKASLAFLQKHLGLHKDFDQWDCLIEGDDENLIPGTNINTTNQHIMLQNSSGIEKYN
# PAFAH1B3 inh – PAFAH1B3 (human) inhibition; Q15102; recombinant PAFAH1B3, FP-rhodamine probe, fluorescence polarization; inhibition, % at 3.39 µM; actives 0.28% (n = 340,000); AID 492972;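 active means inhibition above the screen-wide average of all tested compounds plus 3 SD, cut at about 25% in these data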;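 further: 0% = enzyme with DMSO only and 100% = wells lacking PAFAH1B3 protein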
# PP1 inh – counter-screen for PP5 inhibitors: inhibitors of human PP1-alpha | P62136 | purified PP1alpha, OMFP fluorescence | inhibition, % at 6.7 µM | actives 0.9% (n = 320,000) | AID 2235;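 active means inhibition above the mean inhibition of all tested compounds plus 3 SD, computed separately for each screening campaign, cut at about 15% in these data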
# PAFAH1B2 inh – blocks human PAF acetylhydrolase 1b catalytic subunit 2. P68402. recombinant PAFAH1B2, FP-rhodamine activity probe, fluorescence polarization. inhibition, % at 3.39 µM. actives 1.2% (n = 340,000). AID 492953;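 active means inhibition above the mean of all tested compounds plus 3 SD, cut at about 24% in these data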;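 further: 0% = enzyme with DMSO and 100% = wells lacking PAFAH1B2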
# PP1 inh confirm – human PP1 phosphatase inhibition, confirmation. shares compounds with PP1 inh. purified PP1alpha, OMFP substrate fluorescence. AID 2358. inhibition, % at 6.7 µM. actives 52% (n = 1,900);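 active means mean PP1 inhibition above a set limit taken from the earlier primary screen, cut at about 15% in these data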
# PP5 inh counter – PP5 phosphatase inhibition, counter-screen for PP1 inhibitors; inhibition, % at 6.7 µM; AID 2360; actives 4% (n = 1,900); shares compounds with PP1 inh; purified PP5c, OMFP fluorescence;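 active means mean PP5 inhibition over triplicate wells above about 9.5% taken from the earlier PP1 screen, limit read from the data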
# An asterisk follows results filed as active; . = no result given. An excerpt weighted towards active compounds, which were near 3.4% of everything screened.
SMILES,PAFAH2 FP inh,PP5 primary,pPAFAH FP inh,PAFAH1B3 inh,PP1 inh,PAFAH1B2 inh,PP1 inh confirm,PP5 inh counter
COc1ccc(S(=O)(=O)N2CCOCC2)cc1NC(=O)CSc1nnc(N)s1,-1,0,2,4,-1,-1,.,.
CCOC(=O)N1CCN(S(=O)(=O)c2ccc(C(=O)Nc3nnc(C)o3)cc2)CC1,16,1,1,3,7,6,.,.
COc1ccc(-c2nnc(NC(=O)c3ccc(S(=O)(=O)N4CCCc5ccccc54)cc3)o2)cc1,6,0,25,4,29*,-2,40*,4
CC(=O)Nc1ccc(NC(=O)c2cccc(-c3cc4ccccc4oc3=O)c2)cc1,-2,1,2,6,0,1,.,.
O=C1NN(c2cccc(Br)c2)C(=O)/C1=C\c1ccc(O)cc1,15,-2,17,2,7,21,.,.
CCN(Cc1ccccc1)S(=O)(=O)c1ccc(C(=O)Nc2nnc(C)o2)cc1,1,3,6,4,38*,8,26*,-1
COc1ccccc1-c1nnc(NC(=O)c2ccc(S(=O)(=O)N(C)Cc3ccccc3)cc2)o1,.,3,6,.,21*,.,31*,-1
CCOC(=O)C1CCCN(c2nc3ccccc3nc2C(C#N)C(=O)OCC)C1 (stereo unspecified),-5,4,3,6,21*,-8,1,1
O=C(N/N=C/c1cccc2ccccc12)c1cc2ccccc2o1,-13,.,.,-1,.,-9,.,.
Cc1nnc(NC(=O)c2ccc(S(=O)(=O)N3CC(C)CC(C)C3)cc2)o1 (stereo unspecified),-5,1,5,1,22*,4,8,0
CC(=O)Nc1ccc(S(=O)(=O)NC(CC(=O)NCCCN2CCOCC2)C(C)C)cc1 (stereo unspecified),-1,1,-2,0,-2,5,.,.
Cc1nnc(NC(=O)c2ccc(S(=O)(=O)N3CCc4ccccc4C3)cc2)o1,-2,2,1,1,24*,9,21*,-3
COc1ccc(OCC(=O)Nc2ccc(N3CCCCC3)cc2)cc1,8,5,3,9,-1,7,.,.
O=C(Nc1ccc(-c2n[nH]c(=S)o2)cc1)c1ccccc1,6,0,6,14,-2,9,.,.
c1ccc2cc(C3CCCCC3)ncc2c1,4,.,7,-1,.,-3,.,.
COC(=O)c1ccc(N2CCOCC2)c(NC(=O)Nc2cccc(OC)c2)c1,7,2,-2,8,-1,2,.,.
COc1cccc(-n2nnc3c(=O)n(Cc4ccc(F)cc4)cnc32)c1,-9,2,7,7,40*,3,-2,-1
CCN1/C(=C/C=C/c2sc3ccccc3[n+]2CC)Sc2ccccc21,-268,6,-157,-378,18*,-243,-8,9
Cc1cc(C)nc(/N=C(\NC(=O)C(C)(C)C)Nc2ccccc2)n1,-1,1,0,8,-3,2,.,.
CCC(=O)Nc1nnc(/C=C/c2ccc(OC)cc2)s1,5,3,2,10,22*,3,4,-1
CNc1nc(NC)c2cn[nH]c2n1,-2,.,.,12,.,3,.,.
CC1=C(Nc2ccc(C(=O)O)cc2)C(=O)c2ccccc2C1=O,1,0,2,13,-4,6,.,.
Nc1ccn(C2OC(COC(=O)C34CC5CC(CC(C5)C3)C4)C(O)C2O)c(=O)n1 (stereo unspecified),2,.,.,2,.,12,.,.
Nc1cc(=O)[nH]c(SCC(=O)N2N=C(c3ccc(Cl)cc3)CC2c2ccco2)n1 (stereo unspecified),-9,4,0,-8,20*,-5,10,-4
COC(=O)[C@@]12OC[C@]34[C@H]([C@@H](O)[C@@H]1O)[C@@]1(C)C(=O)C(O[C@@H]5OC(CO)[C@@H](O)[C@@H](O)[C@@H]5O)=C[C@@H](C)[C@@H]1C[C@H]3OC(=O)[C@H](OC(=O)/C=C(\C)C(C)(C)OC(C)=O)[C@@H]24 (stereo partly specified),.,1,-2,.,-1,.,.,.
SMILES,PAFAH2 FP inh,PP5 primary,pPAFAH FP inh,PAFAH1B3 inh,PP1 inh,PAFAH1B2 inh,PP1 inh confirm,PP5 inh counter
O=C(O)CCN1C(=O)/C(=C\c2cccc(OCC(=O)Nc3ccc(Cl)cc3)c2)SC1=S,5,5,24,0,24*,8,7,-3
C=C(C)C(=O)Nc1cccc(C2=NOC3(C2)C[C@@H](C(N)=O)N(C(=O)C2(C)CC2)C3)c1 (stereo partly specified),4,2,-2,-5,23*,2,2,-3
NC(=O)C1CCN(C(=O)C2CCC(=O)N(CC3CCCCC3)C2)CC1 (stereo unspecified),5,-1,2,11,-5,8,.,.
N#Cc1ccc(Cl)cc1NC(=O)COC(=O)c1ccc(S(=O)(=O)N2CCCC2)cc1,5,2,2,3,-2,4,.,.
CCc1nnc(NC(=O)c2ccc(S(=O)(=O)N(C)Cc3ccccc3)cc2)o1,2,3,7,-4,37*,-3,34*,4
Cn1c2ccccc2c2cnn(CC(=O)Nc3ccc(Cl)cc3)c(=O)c21,-22,1,-12,-22,18*,-9,14,0
O=C(COC(=O)c1ccc([N+](=O)[O-])s1)Nc1ccc(Cl)cn1,22,-1,20,24,1,11,.,.
CC(OC(=O)c1cccc(S(=O)(=O)N(C)C)c1)C(=O)NCC(=O)Nc1ccc(F)c(F)c1F (stereo unspecified),5,.,.,9,.,6,.,.
O=c1cc(-c2ccc(O)cc2)oc2c1ccc1ccccc12,3,2,0,-6,4,-5,.,.
COc1cccc(NC(=O)c2ccc3c(c2)OCO3)c1,-2,0,10,8,-3,-2,.,.
Cc1cccc(N2CC(C(=O)Nc3nnc(SCC(=O)Nc4cc(C)on4)s3)CC2=O)c1 (stereo unspecified),-4,-1,4,-2,27*,-7,27*,-3
CCCCCOc1ccc(NC(=O)C(=O)NCCCn2ccnc2)cc1,1,3,11,10,44*,0,4,-3
Cc1cccc(NC(=O)C(=O)NCC2CCCO2)c1 (stereo unspecified),-3,0,7,10,-4,2,.,.
COc1cc([N+](=O)[O-])cc(/C=N/NC(=O)C(C)Nc2ccccc2C)c1O (stereo unspecified),4,3,11,6,22*,8,15,-6
Cc1ccccc1OCCCN1C(=O)C(=O)c2cccc(C)c21,3,1,6,2,21*,3,11,2

# High-throughput results deposited in PubChem BioAssay by The Scripps Research Institute Molecular Screening Center.
